Laboratory results reported in PubChem BioAssay (NCI).
The panel holds about 83,000 compounds, 20% with a hit somewhere; the sample as a whole holds those more often.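 Compound tested at a single concentration for 48 hours in 96-well plates; a percent growth value below 10 was scored as active.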 The source made the active and inactive calls.

How the values were obtained:
Experiment in all cases: NCI-60 one-dose screen, 48 h (100 = growth as untreated, 0 = no growth, -100 = all killed)
SR leukemia = details: 10 µM unless noted
RPMI-8226 leukemia = details: 10 µM unless noted
OVCAR-8 ovarian = details: 10 µM unless noted
OVCAR-5 ovarian = details: 10 µM unless noted
OVCAR-4 ovarian = details: 10 µM
SK-OV-3 ovarian = details: 10 µM unless noted
OVCAR-3 ovarian = details: 10 µM unless noted
HS 578T breast = details: 10 µM unless noted
NCI/ADR-RES ovarian = details: 10 µM unless noted
IGROV1 ovarian = details: 10 µM unless noted

Measured: growth

Cn1c(=O)c(C#N)c(-c2ccco2)n2c(S(=O)(=O)Cc3ccccc3)nnc12
inactive: SR leukemia 65.3% | RPMI-8226 leukemia 80.4% | OVCAR-8 ovarian 48.9% | OVCAR-5 ovarian 99.3% | OVCAR-4 ovarian 81.9% | SK-OV-3 ovarian 111% | OVCAR-3 ovarian 103% | HS 578T breast 124% | NCI/ADR-RES ovarian 90.4%

CCN(CC)CCS(=O)(=O)CCNc1ccnc2cc(Cl)ccc12
inactive: OVCAR-8 ovarian 14.5% | OVCAR-5 ovarian 18.6% | OVCAR-4 ovarian 24.7% | SK-OV-3 ovarian 22.5%
active: SR leukemia 6.28% | RPMI-8226 leukemia -4.96% | OVCAR-3 ovarian -14.9% | NCI/ADR-RES ovarian -14.2%

Cc1cccc([N+](=O)[O-])c1I
inactive: SR leukemia 128% | RPMI-8226 leukemia 99.6% | OVCAR-8 ovarian 98.2% | OVCAR-5 ovarian 98.9% | OVCAR-4 ovarian 110% | SK-OV-3 ovarian 115% | OVCAR-3 ovarian 118% | HS 578T breast 113% | NCI/ADR-RES ovarian 109%

O=c1c2c3c(sc2n2cnnc2n1Cc1ccccc1)CCCC3
inactive: SR leukemia 78.6% | RPMI-8226 leukemia 72.8% | OVCAR-8 ovarian 97.4% | OVCAR-5 ovarian 89.6% | OVCAR-4 ovarian 106% | SK-OV-3 ovarian 106% | OVCAR-3 ovarian 98% | HS 578T breast 94.2% | NCI/ADR-RES ovarian 96.9%

CCC(Br)(CC)C(=O)c1ccc(OCC(=O)O)c(Cl)c1Cl
inactive: SR leukemia 120% | RPMI-8226 leukemia 121% | OVCAR-8 ovarian 97.4% | OVCAR-5 ovarian 106% | OVCAR-4 ovarian 97.4% | SK-OV-3 ovarian 94.3% | OVCAR-3 ovarian 116% | HS 578T breast 107% | NCI/ADR-RES ovarian 99.1%

O=[N+]([O-])c1cc([N+](=O)[O-])c(C(F)(F)F)cc1NN=C(c1ccc(O)cc1)c1ccc(O)cc1
active: OVCAR-8 ovarian -49.9% | OVCAR-5 ovarian -6.51% | SK-OV-3 ovarian -23.1% | NCI/ADR-RES ovarian -19.9%
inactive: SR leukemia 66.1% | RPMI-8226 leukemia 76.4% | OVCAR-4 ovarian 81.3% | OVCAR-3 ovarian 96.3%

C#CC(OC(=O)N(C)C)(c1ccccc1)c1ccc(F)cc1 (stereo not drawn)
inactive: SR leukemia 108% | RPMI-8226 leukemia 128% | OVCAR-8 ovarian 93.5% | OVCAR-5 ovarian 93.4% | OVCAR-4 ovarian 107% | SK-OV-3 ovarian 114% | OVCAR-3 ovarian 133% | HS 578T breast 128% | NCI/ADR-RES ovarian 89.3%

Cc1cc(SC#N)ncn1
inactive: SR leukemia 109% | RPMI-8226 leukemia 101% | OVCAR-8 ovarian 96.2% | OVCAR-5 ovarian 115% | OVCAR-4 ovarian 103% | SK-OV-3 ovarian 105% | OVCAR-3 ovarian 100% | HS 578T breast 105% | NCI/ADR-RES ovarian 103%

Nc1ccc(NC(=O)c2ccccc2)c2c1C(=O)c1ccccc1C2=O
inactive: SR leukemia 96.8% | RPMI-8226 leukemia 102% | OVCAR-8 ovarian 96.9% | OVCAR-5 ovarian 117% | OVCAR-4 ovarian 103% | SK-OV-3 ovarian 112% | OVCAR-3 ovarian 96.5% | NCI/ADR-RES ovarian 99.6%

O=[N+]([O-])c1cc([N+](=O)[O-])c(NN=C(c2ccc(O)cc2)c2ccc(O)cc2)cc1Cl
active: OVCAR-8 ovarian -76.6% | OVCAR-4 ovarian -47.7% | OVCAR-3 ovarian -94.6% | HS 578T breast -55.6% | NCI/ADR-RES ovarian -56.8%
inactive: SR leukemia 18.8% | RPMI-8226 leukemia 67% | OVCAR-5 ovarian 78.1% | SK-OV-3 ovarian 99.5%

Ic1ccc2[nH]cc(SSc3c[nH]c4ccc(I)cc34)c2c1
inactive: SR leukemia 13.8% | OVCAR-8 ovarian 32.6% | OVCAR-5 ovarian 42.7% | OVCAR-4 ovarian 25.3% | HS 578T breast 65.7%
active: RPMI-8226 leukemia 3.93% | SK-OV-3 ovarian -20.1% | OVCAR-3 ovarian -9.35% | NCI/ADR-RES ovarian 7.06%

CCCC(NC(=O)OCc1ccccc1)C(=O)O (stereo not drawn)
inactive: SR leukemia 121% | RPMI-8226 leukemia 68.7% | OVCAR-8 ovarian 93.5% | OVCAR-5 ovarian 94.8% | OVCAR-4 ovarian 106% | SK-OV-3 ovarian 119% | OVCAR-3 ovarian 106% | HS 578T breast 71.9% | NCI/ADR-RES ovarian 60.4%

C[N+](C)(C)c1ncnc2[n-]cnc12
inactive: SR leukemia 107% | RPMI-8226 leukemia 126% | OVCAR-8 ovarian 93.7% | OVCAR-5 ovarian 76.4% | OVCAR-4 ovarian 105% | SK-OV-3 ovarian 98.7% | OVCAR-3 ovarian 92.4% | HS 578T breast 95.6% | NCI/ADR-RES ovarian 41.5%

CCOC(=O)c1c[nH]c2cc(OCC3CC3)c(OCC3CC3)cc2c1=O
inactive: SR leukemia 104% | RPMI-8226 leukemia 103% | OVCAR-8 ovarian 99.5% | OVCAR-5 ovarian 102% | OVCAR-4 ovarian 118% | SK-OV-3 ovarian 110% | OVCAR-3 ovarian 109% | HS 578T breast 103% | NCI/ADR-RES ovarian 111%

Cc1ccc(S(=O)(=O)N/N=C2\CC3CCC2(C)C3(C)C)cc1 (stereo not drawn)
inactive: SR leukemia 105% | RPMI-8226 leukemia 97.4% | OVCAR-8 ovarian 88.8% | OVCAR-5 ovarian 83.4% | OVCAR-4 ovarian 104% | SK-OV-3 ovarian 114% | OVCAR-3 ovarian 103% | HS 578T breast 120% | NCI/ADR-RES ovarian 213%

Cc1ccc(C2=C/C(=C/c3ccc(Br)cc3)C(=O)N2CCc2ccc(S(N)(=O)=O)cc2)cc1
inactive: SR leukemia 87.2% | RPMI-8226 leukemia 96.1% | OVCAR-8 ovarian 95.7% | OVCAR-5 ovarian 97.2% | OVCAR-4 ovarian 91.5% | IGROV1 ovarian 85.5% | OVCAR-3 ovarian 104% | HS 578T breast 93.4% | NCI/ADR-RES ovarian 89.1%

Cc1cccc(C[C@H](NC(=O)Nc2ccc(Cl)cc2F)C(=O)N[C@@H]2C(=O)N3C[C@H](O)C[C@H]3C(=O)N3CCN(C)C[C@H]3C(=O)N[C@@H](C)C(=O)N3C[C@H](C)C[C@H]3C(=O)O[C@H]2C)c1
inactive: SR leukemia 45% | RPMI-8226 leukemia 22.6% | OVCAR-8 ovarian 26.9% | OVCAR-5 ovarian 38.8% | OVCAR-4 ovarian 15.4% | IGROV1 ovarian 50.7% | OVCAR-3 ovarian 17.2% | HS 578T breast 43% | NCI/ADR-RES ovarian 107%

COc1cc2c(O)n(CCCN3CCOCC3)c3c4cnc5cccc(c(=O)c3c2cc1OC)c54
inactive: SR leukemia 20.5% | RPMI-8226 leukemia 14.8% | OVCAR-8 ovarian 39.9% | OVCAR-5 ovarian 69% | OVCAR-4 ovarian 48% | IGROV1 ovarian 60.3% | OVCAR-3 ovarian 62.9% | HS 578T breast 81.2% | NCI/ADR-RES ovarian 74.5%

CCCCCCCCN(CCCCCCCC)CC(O)c1ccc(Cl)c(C)c1Cl (stereo not drawn)
inactive: SR leukemia 52.6% | RPMI-8226 leukemia 72.8% | OVCAR-8 ovarian 93.6% | OVCAR-5 ovarian 84.1% | OVCAR-4 ovarian 93.5% | SK-OV-3 ovarian 77.5% | OVCAR-3 ovarian 88.9% | NCI/ADR-RES ovarian 89.6%

CC1Cc2c(Cl)ncnc2N(C)c2ccc(O)cc21 (stereo not drawn)
inactive: SR leukemia 90.3% | RPMI-8226 leukemia 68.5% | OVCAR-8 ovarian 29.7% | OVCAR-5 ovarian 102% | OVCAR-4 ovarian 27% | IGROV1 ovarian 103% | OVCAR-3 ovarian 50.8% | HS 578T breast 28.8% | NCI/ADR-RES ovarian 17.3%

CCCCOC(=O)c1cccc([N+](=O)[O-])c1
inactive: SR leukemia 132% | RPMI-8226 leukemia 90.2% | OVCAR-8 ovarian 100% | OVCAR-5 ovarian 97.9% | OVCAR-4 ovarian 113% | SK-OV-3 ovarian 109% | HS 578T breast 114% | NCI/ADR-RES ovarian 107%

c1cc2ccc3cc2cc1CNCCN1CCNCc2ccc4ccc(cc4c2)CNCCN(CCNC3)CCNCc2ccc3ccc(cc3c2)CNCC1
inactive: SR leukemia 10.1% | OVCAR-8 ovarian 69.3% | IGROV1 ovarian 21.9% | HS 578T breast 48.4% | NCI/ADR-RES ovarian 99%
active: RPMI-8226 leukemia 7.69% | OVCAR-5 ovarian 0.497% | OVCAR-4 ovarian -7.14% | OVCAR-3 ovarian -1.21%

O=C(Nc1ccc(Nc2ccncc2)cc1)c1ccc([N+](=O)[O-])cc1
inactive: RPMI-8226 leukemia 22.8% | OVCAR-8 ovarian 61% | OVCAR-5 ovarian 101% | OVCAR-4 ovarian 67.3% | IGROV1 ovarian 85.4% | OVCAR-3 ovarian 60.4% | HS 578T breast 95.4% | NCI/ADR-RES ovarian 92%
active: SR leukemia -45.3%

Cc1cccc(C[C@H](NC(=O)Nc2ccc(C)cc2F)C(=O)N[C@@H]2C(=O)N3C[C@H](O)C[C@H]3C(=O)N3CCN(C)C[C@H]3C(=O)N[C@@H](C)C(=O)N3C[C@H](C)C[C@H]3C(=O)O[C@H]2C)c1
inactive: SR leukemia 34.5% | RPMI-8226 leukemia 28.2% | OVCAR-8 ovarian 50.8% | OVCAR-5 ovarian 42.7% | OVCAR-4 ovarian 12.9% | IGROV1 ovarian 52.3% | OVCAR-3 ovarian 24.4% | HS 578T breast 50.8% | NCI/ADR-RES ovarian 114%

O=C(Nc1cc(-c2cccnc2)nc(NCCCN2CCOCC2)n1)c1cc(Br)cc(C(F)(F)F)c1
inactive: RPMI-8226 leukemia 30.2% | OVCAR-8 ovarian 58.6% | OVCAR-5 ovarian 81.4% | OVCAR-4 ovarian 62.2% | IGROV1 ovarian 63.1% | OVCAR-3 ovarian 79.9% | HS 578T breast 54% | NCI/ADR-RES ovarian 56.6%
active: SR leukemia 4.25%

N=C(N)c1ccc(-c2ccc(-c3ccc(-c4cccs4)s3)s2)cc1F
inactive: SR leukemia 18.6% | RPMI-8226 leukemia 49.4% | OVCAR-8 ovarian 102% | OVCAR-5 ovarian 75.8% | OVCAR-4 ovarian 90.5% | IGROV1 ovarian 93.5% | OVCAR-3 ovarian 91.4% | HS 578T breast 101% | NCI/ADR-RES ovarian 102%

COc1ccc2nc3ccccc3c(NCCNCCO)c2c1
inactive: SK-OV-3 ovarian 16.5% | NCI/ADR-RES ovarian 68.7%
active: SR leukemia -11.1% | RPMI-8226 leukemia 2.45% | OVCAR-8 ovarian 5.82% | OVCAR-5 ovarian -4.97% | OVCAR-4 ovarian -10.4% | HS 578T breast -25.4%

COc1ccc2c(c1)c(-c1noc(C(=O)c3cn(C)c4ncc(Br)cc34)n1)cn2C
inactive: SR leukemia 64% | RPMI-8226 leukemia 62.2% | OVCAR-8 ovarian 74.4% | OVCAR-5 ovarian 80.4% | OVCAR-4 ovarian 42.9% | IGROV1 ovarian 54.3% | OVCAR-3 ovarian 30.5% | HS 578T breast 27.8% | NCI/ADR-RES ovarian 59.7%

CSc1nc2c(c(=O)n1C)C1(C(=O)N(Cc3ccccc3)c3ccccc31)c1c(nc(SC)n(C)c1=O)N2
inactive: SR leukemia 104% | RPMI-8226 leukemia 59.2% | OVCAR-8 ovarian 85.5% | OVCAR-5 ovarian 102% | OVCAR-4 ovarian 99.5% | IGROV1 ovarian 98% | OVCAR-3 ovarian 75.2% | HS 578T breast 97.9% | NCI/ADR-RES ovarian 95.2%

COc1cc2c(c(OC)c1OC)-c1ccc(NNC(N)=S)c(=O)cc1[C@@H](NC(C)=O)CC2
inactive: SR leukemia 13.2% | OVCAR-5 ovarian 31.5% | OVCAR-4 ovarian 23.1% | HS 578T breast 52.1% | NCI/ADR-RES ovarian 87.4%
active: RPMI-8226 leukemia -11.9% | OVCAR-8 ovarian 6.26% | SK-OV-3 ovarian 7.84%
